Test results published in PubChem BioAssay (EPA / NIEHS).
The source made the active and inactive calls. Rule for the calls: active = hit-call score of the fitted dose curve at least 0.9, where 1 is the maximum; inactive = score below 0.9.

Experiments:
[1] = read-out: Urokinase-type plasminogen activator receptor (uPAR), PLAUR (gene 5329); assay: BSK_4H_uPAR: BioMAP Diversity Plus: 4H Assay for Urokinase-type plasminogen activator receptor (uPAR) Biomarker Activity (AID 2283030); conditions: primary human endothelial cells (HUVEC); actives raise or lower the signal
Procedure, shortened: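 Human umbilical vein endothelial cells in the 4H system, 24 h after chemical dosing. Cell-surface uPAR measured by ELISA, fitted in both directions versus DMSO; cytotoxicity checked by SRB total protein in parallel cultures.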

[2] = read-out: Vascular endothelial growth factor receptor 2 (Homo sapiens) (UniProt P35968); assay: BSK_4H_VEGFRII: BioMAP Diversity Plus: 4H Assay for Vascular endothelial growth factor receptor 2 (VEGFR2) Biomarker Activity (AID 2283031); conditions: primary human endothelial cells (HUVEC); actives raise or lower the signal;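 for AC50: cell-surface VEGFR2 protein level quantified by ELISA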
Procedure, shortened: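 Primary human umbilical vein endothelial cells (4H system), 24 h exposure; cell-surface VEGFR2 measured by ELISA. Bidirectional fitting versus DMSO; cytotoxicity checked in parallel by SRB total-protein staining.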

[3] = read-out: Human Leukocyte Antigen - DR isotype (HLADR), HLA-DRA (gene 3122); assay: BSK_BE3C_HLADR: BioMAP Diversity Plus: BE3C Assay for Human Leukocyte Antigen - DR isotype (HLADR) Biomarker Activity (AID 2283032); conditions: primary human bronchial epithelial cells; actives raise or lower the signal
Procedure, shortened: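 ELISA read-out of HLA-DR on human lung bronchial epithelial primary cells, measured 24 h post-dosing. Both increases and decreases were scored relative to DMSO vehicle.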

[4] = read-out: Vascular cell adhesion molecule 1 (VCAM1), VCAM1 (gene 7412); assay: BSK_4H_VCAM1: BioMAP Diversity Plus: 4H Assay for Vascular cell adhesion molecule 1 (VCAM1) Biomarker Activity (AID 2283033); conditions: primary human endothelial cells (HUVEC); actives raise or lower the signal
Procedure, shortened: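 ELISA read-out of VCAM-1 on human umbilical vein endothelium 24 hours after chemical dosing; gain or loss of signal was fitted relative to DMSO, with sulforhodamine B staining of parallel cultures flagging overt cytotoxicity.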

[5] = read-out: Interferon-gamma inducible Protein 10 (IP10), CXCL10 (gene 3627); assay: BSK_BE3C_IP10: BioMAP Diversity Plus: BE3C Assay for Interferon-gamma inducible Protein 10 (IP10) Biomarker Activity (AID 2283034); conditions: primary human bronchial epithelial cells; actives raise or lower the signal
Procedure, shortened: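 Chemical is dosed onto human lung bronchial epithelial primary cells, cultures are incubated 24 h, and IP-10 is then quantified by ELISA. Gain or loss of signal is fitted in both directions relative to DMSO.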

[6] = read-out: Monokine induced gamma interferon (MIG), CXCL9 (gene 4283); assay: BSK_BE3C_MIG: BioMAP Diversity Plus: BE3C Assay for Monokine induced gamma interferon (MIG) Biomarker Activity (AID 2283035); conditions: primary human bronchial epithelial cells; actives raise or lower the signal
Procedure, shortened: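 ELISA read-out of MIG in human lung bronchial epithelial primary cultures, 24 h post-dosing. Bidirectional curve fit vs DMSO baseline.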

[7] = read-out: Transforming growth factor beta 1 (TGFb1), TGFB1 (gene 7040); assay: BSK_BE3C_TGFb1: BioMAP Diversity Plus: BE3C Assay for Transforming growth factor beta 1 (TGFb1) Biomarker Activity (AID 2283036); conditions: primary human bronchial epithelial cells; actives raise or lower the signal
Procedure, shortened: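 Primary human lung bronchial epithelial cells; compound exposure 24 h; TGF-b1 by ELISA; bidirectional fit, DMSO baseline. Parallel SRB total-protein staining for cytotoxicity.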

[8] = read-out: Plasminogen activator inhibitor-1 (PAI1), SERPINE1 (gene 5054); assay: BSK_BE3C_PAI1: BioMAP Diversity Plus: BE3C Assay for Plasminogen activator inhibitor-1 (PAI1) Biomarker Activity (AID 2283037); conditions: primary human bronchial epithelial cells; actives raise or lower the signal
Procedure, shortened: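 Primary human lung bronchial epithelial cells; chemical dosing; 24 h; PAI-1 measured by ELISA; bidirectional fit referenced to DMSO as negative control.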

[9] = read-out: Urokinase-type plasminogen activator receptor (uPAR), PLAUR (gene 5329); assay: BSK_BE3C_uPAR: BioMAP Diversity Plus: BE3C Assay for Urokinase-type plasminogen activator receptor (uPAR) Biomarker Activity (AID 2283039); conditions: primary human bronchial epithelial cells; actives raise or lower the signal
Procedure, shortened: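 Human bronchial epithelial primary cells; chemical exposure 24 h; uPAR by ELISA; bidirectional fit vs DMSO control.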

[10] = read-out: Interleukin-6 (IL6), IL6 (gene 3569); assay: BSK_CASM3C_IL6: BioMAP Diversity Plus: CASM3C Assay for Interleukin-6 (IL6) Biomarker Activity for (AID 2283040); conditions: primary human coronary artery smooth muscle cells; actives raise or lower the signal
[11] = read-out: Tissue plasminogen activator (tPA), PLAT (gene 5327); assay: BSK_BE3C_tPA: BioMAP Diversity Plus: BE3C Assay for Tissue plasminogen activator (tPA) Biomarker Activity (AID 2283041); conditions: primary human bronchial epithelial cells; actives raise or lower the signal
Procedure, shortened: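 Primary human lung bronchial epithelial cultures receive test chemical; after 24 h, tPA is quantified by ELISA, and gain or loss of signal is fitted bidirectionally relative to DMSO baseline.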

[12] = read-out: Interleukin-8 (IL8), CXCL8 (gene 3576); assay: BSK_CASM3C_IL8: BioMAP Diversity Plus: CASM3C Assay for Interleukin-8 (IL8) Biomarker Activity (AID 2283042); conditions: primary human coronary artery smooth muscle cells; actives raise or lower the signal;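 note: IL-8 protein level quantified by ELISA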
[13] = read-out: Human Leukocyte Antigen - DR isotype (HLADR), HLA-DRA (gene 3122); assay: BSK_CASM3C_HLADR: BioMAP Diversity Plus: CASM3C Assay for Human Leukocyte Antigen - DR isotype (HLADR) Biomarker Activity (AID 2283043); conditions: primary human coronary artery smooth muscle cells; actives raise or lower the signal;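 note: cell-surface HLA-DR protein level quantified by ELISA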
[14] = read-out: Macrophage colony-stimulating factor (MCSF), CSF1 (gene 1435); assay: BSK_CASM3C_MCSF: BioMAP Diversity Plus: CASM3C Assay for Macrophage colony-stimulating factor (MCSF) Biomarker Activity (AID 2283044); conditions: primary human coronary artery smooth muscle cells; actives raise or lower the signal;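 note: M-CSF protein amount quantified by ELISA after 24 h exposure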
[15] = read-out: Low-density lipoprotein receptor (LDLR), LDLR (gene 3949); assay: BSK_CASM3C_LDLR: BioMAP Diversity Plus: CASM3C Assay for Low-density lipoprotein receptor (LDLR) Biomarker Activity (AID 2283045); conditions: primary human coronary artery smooth muscle cells; actives raise or lower the signal;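 note: LDLR protein level on the cell surface quantified by ELISA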
[16] = read-out: Monocyte Chemoattractant Protein-1 (MCP1), CCL2 (gene 6347); assay: BSK_CASM3C_MCP1: BioMAP Diversity Plus: CASM3C Assay for Monocyte Chemoattractant Protein-1 (MCP1) Biomarker Activity (AID 2283046); conditions: primary human coronary artery smooth muscle cells; actives raise or lower the signal;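 note: MCP-1 level quantified by ELISA 24 h after dosing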
[17] = BSK_CASM3C_Proliferation: Cell Proliferation Assessment in the BioMAP Diversity Plus: CASM3C Assay (AID 2283047); conditions: primary human coronary artery smooth muscle cells;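 note: sulforhodamine B total protein stain as relative cell number at 560 nm; sub-confluent cells exposed 48 h before staining; fitted both ways against DMSO so gain or loss of cell number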
[18] = read-out: Monokine induced gamma interferon (MIG), CXCL9 (gene 4283); assay: BSK_CASM3C_MIG: BioMAP Diversity Plus: CASM3C Assay for Monokine induced gamma interferon (MIG) Biomarker Activity (AID 2283048); conditions: primary human coronary artery smooth muscle cells; actives raise or lower the signal;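 note: MIG protein level measured by ELISA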
[19] = read-out: serum amyloid A (SAA), SAA1 (gene 6288); assay: BSK_CASM3C_SAA: BioMAP Diversity Plus: CASM3C Assay for serum amyloid A (SAA) Biomarker Activity (AID 2283049); conditions: primary human coronary artery smooth muscle cells; actives raise or lower the signal;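 note: SAA protein level quantified by ELISA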

Measured: AC50

C#CCOS(=O)OC1CCCCC1Oc1ccc(C(C)(C)C)cc1 (configuration not stated)
inactive: [7] | [10] | [12] | [15] | [18]
active: [1] 20 µM | [2] 20 µM | [3] 13.8 µM | [4] 26.8 µM | [5] 16.3 µM | [6] 25.5 µM | [8] 18.4 µM | [9] 20 µM | [11] 13.2 µM | [13] 9.71 µM | [14] 27 µM | [16] 29.8 µM | [17] 16.5 µM | [19] 5.32 µM

O=C(O)COc1nc(Cl)c(Cl)cc1Cl
active: [7] 0.245 µM
inactive: all other assays above

N#Cc1cc(Br)c(O)c(Br)c1
active: [1] 16.9 µM | [3] 11.9 µM | [4] 32 µM | [5] 23.5 µM | [8] 12.8 µM
inactive: all other assays above

COP(N)(=O)SC (configuration not stated)
active: [3] 5.27 µM
inactive: all other assays above

CN(C)C(=S)SSC(=S)N(C)C
inactive: [2] | [10] | [12] | [13] | [15] | [19]
active: [1] 26.3 µM | [3] 8.69 µM | [4] 29.3 µM | [5] 10.7 µM | [6] 11.2 µM | [7] 12.9 µM | [8] 27.1 µM | [9] 9.65 µM | [11] 12 µM | [14] 12 µM | [16] 20 µM | [17] 12.6 µM | [18] 14.6 µM

CCON=C(CC)C1=C(O)CC(c2c(C)cc(C)cc2C)CC1=O (configuration not stated)
inactive: all assays above

Fc1ccc(Oc2ccnc3cc(Cl)cc(Cl)c23)cc1
inactive: [12] | [13] | [14] | [15] | [18] | [19]
active: [1] 32.1 µM | [2] 27.2 µM | [3] 24.3 µM | [4] 30.1 µM | [5] 28.7 µM | [6] 34.3 µM | [7] 32.9 µM | [8] 30.3 µM | [9] 34.2 µM | [10] 11.4 µM | [11] 31.9 µM | [16] 30.6 µM | [17] 24.4 µM

CNC(=S)S
active: [4] 22.4 µM | [9] 11.7 µM
inactive: all other assays above
